# In PubChem BioAssay:
# Several values for one entry are separate records, joined by “and”; a condition that tells them apart may be missing. Equal values may be shown once. For part of these data: Potency and affinity values are given separately. Activity calls are given as the source filed them.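 How the source made its calls, unless noted: active means compounds whose cell count with miR-34 switched on is under 0.7 times the count with it off; inactive means the rest.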
# Columns and labels:
# [1] = circadian clock period modulators, cell-based, LOPAC library, luminescence reporter (AID 2774; call rule not given here;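 further: values are relative to mean of DMSO wells on each plate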); conditions: circadian reporter cells, at 7 µM, actives lie on both sides
# [2] = test system: Hepatitis C virus NS3 helicase; test: HCV NS3 helicase inhibitors, primary screen, biochemical, fluorescence polarization, LOPAC1280 library (AID 687035; in the data active means inhibition above about 37%); conditions: Purified HCV NS3 helicase, Cy5-dT15 ssDNA binding fluorescence polarization; stronger effect = higher value; concentration not given here
# [3] = Cy5 fluorescence quenching or enhancement artefacts, artefact control for HCV NS3 helicase inhibitor project, biochemical, LOPAC1280 (AID 687037; call rule not given here); conditions: Cy5-DNA-NS3h complex fluorescence interference counterscreen
# [4] = differential killing of epithelial or mesenchymal cells, primary screen, imaging, PC-3E GFP, TEM4-18 mCherry, co-culture (AID 1345086;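 active means compounds killing one labelled cell type while sparing the other, by normalised counts and ratio limits, not self-fluorescent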;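 on all read-outs here: cells exposed to compound for 72 h before imaging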;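 on red/green cell ratio (normalised): normalised mesenchymal count divided by normalised epithelial count so high means epithelial killing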); conditions: imaging cell counts, at 1 µM; for red/green cell ratio (normalised): actives lie on both sides, counts scaled to control wells, 1 = unselective
# [5] = sensitizers of A549 cells to miR-34 induction, primary screen, imaging, A549 dox-inducible miR-34, nuclei and caspase counts (AID 1347080); conditions: A549 miR-34 inducible, Hoechst nuclei count, 48 h
# [6] = phospholipid biosynthesis inhibitors in animal cells, primary screen, cell-based, LOPAC library, screen 4 (AID 1347384; call rule not given here); conditions: phospholipid biosynthesis inhibition screen, at 10 µM
# [7] = viability rescue of complex I mutant cybrids, primary screen, cell-based, galactose medium, ATP luminescence (AID 1645843;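 active means z-score of at least 1.8 in each of two replicates, scored against plate mean and spread of sample wells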;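 further: positive z means more ATP and so rescue of galactose-driven cybrid death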); conditions: complex I mutant cybrid cells, 72 h, stronger effect = higher value
# [8] = survival rescue of mitochondrial mutant cells in low glucose, primary screen, MELAS cybrids, Rieske KO mouse fibroblasts, CellTiter-Glo (AID 1508586;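 active means mean z-score across replicates of 1.96 or higher in either the MELAS or the Rieske mutant cell line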;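 further: z relative to plate mean and SD of compound and empty wells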)
# [9] = biological target: NAD(+) hydrolase SARM1 (Homo sapiens) (UniProt Q6SZW1); test: SARM1 TIR NADase inhibitors, cell lysate, NAD-Glo luminescence (AID 1508614;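 active means compound whose remaining NAD level is above about 45 nM, limit read from the data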); conditions: SAM-TIR HEK293T lysate NADase, at 1 µM, stronger effect = higher value
# NAD(+) hydrolase SARM1 (Homo sapiens), sequence (Q6SZW1 whole entry, looked up): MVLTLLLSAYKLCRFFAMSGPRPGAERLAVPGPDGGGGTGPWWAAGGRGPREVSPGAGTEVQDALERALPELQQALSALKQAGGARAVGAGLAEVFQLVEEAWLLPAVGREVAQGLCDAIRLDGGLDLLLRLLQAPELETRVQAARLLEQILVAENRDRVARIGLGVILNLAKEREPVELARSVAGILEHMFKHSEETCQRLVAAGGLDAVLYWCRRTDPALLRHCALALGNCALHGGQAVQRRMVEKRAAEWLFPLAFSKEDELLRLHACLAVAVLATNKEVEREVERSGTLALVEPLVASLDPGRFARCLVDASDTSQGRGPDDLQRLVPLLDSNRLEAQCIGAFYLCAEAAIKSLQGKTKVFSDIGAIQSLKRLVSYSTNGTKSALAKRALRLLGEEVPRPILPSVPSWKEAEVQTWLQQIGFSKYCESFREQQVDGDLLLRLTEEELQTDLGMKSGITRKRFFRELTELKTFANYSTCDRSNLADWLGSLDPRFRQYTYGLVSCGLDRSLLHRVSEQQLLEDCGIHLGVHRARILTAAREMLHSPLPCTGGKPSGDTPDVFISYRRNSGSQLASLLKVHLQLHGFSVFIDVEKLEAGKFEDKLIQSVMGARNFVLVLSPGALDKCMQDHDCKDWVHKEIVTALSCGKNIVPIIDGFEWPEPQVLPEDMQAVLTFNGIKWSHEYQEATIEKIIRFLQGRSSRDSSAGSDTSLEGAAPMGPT
# [10] = liver-stage malaria parasite growth inhibition, primary screen, cell-based, HepG2, luciferase luminescence, HepG2 viability (AID 624349; in the data active means parasite load remaining mostly below about 12%, no sharp cut-off; inactive means mostly above about 10%;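 further: 100% = mean of DMSO negative control wells on the same plate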); conditions: P. berghei liver stage in HepG2, luciferase luminescence, concentration not given here; parasite load remaining: stronger effect = lower value; viability: measured here: HepG2 viability without parasites
# [11] = biological target: Mitogen-activated protein kinase 7 (Homo sapiens) (UniProt Q13164); test: ERK5 transactivation activators in reporter cells, primary screen, cell-based, HTS (AID 1508626;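 active means luciferase signal above three times the same-plate solvent-only control wells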;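 further: luciferase driven by Gal4-ERK5 fusion binding five Gal4 sites before minimal TATA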); conditions: HeLa Gal4-ERK5 transactivation, 18 h, at 5 µM, stronger effect = higher value
# Mitogen-activated protein kinase 7 (Homo sapiens), sequence (Q13164 whole entry, looked up, the tested form may be a part): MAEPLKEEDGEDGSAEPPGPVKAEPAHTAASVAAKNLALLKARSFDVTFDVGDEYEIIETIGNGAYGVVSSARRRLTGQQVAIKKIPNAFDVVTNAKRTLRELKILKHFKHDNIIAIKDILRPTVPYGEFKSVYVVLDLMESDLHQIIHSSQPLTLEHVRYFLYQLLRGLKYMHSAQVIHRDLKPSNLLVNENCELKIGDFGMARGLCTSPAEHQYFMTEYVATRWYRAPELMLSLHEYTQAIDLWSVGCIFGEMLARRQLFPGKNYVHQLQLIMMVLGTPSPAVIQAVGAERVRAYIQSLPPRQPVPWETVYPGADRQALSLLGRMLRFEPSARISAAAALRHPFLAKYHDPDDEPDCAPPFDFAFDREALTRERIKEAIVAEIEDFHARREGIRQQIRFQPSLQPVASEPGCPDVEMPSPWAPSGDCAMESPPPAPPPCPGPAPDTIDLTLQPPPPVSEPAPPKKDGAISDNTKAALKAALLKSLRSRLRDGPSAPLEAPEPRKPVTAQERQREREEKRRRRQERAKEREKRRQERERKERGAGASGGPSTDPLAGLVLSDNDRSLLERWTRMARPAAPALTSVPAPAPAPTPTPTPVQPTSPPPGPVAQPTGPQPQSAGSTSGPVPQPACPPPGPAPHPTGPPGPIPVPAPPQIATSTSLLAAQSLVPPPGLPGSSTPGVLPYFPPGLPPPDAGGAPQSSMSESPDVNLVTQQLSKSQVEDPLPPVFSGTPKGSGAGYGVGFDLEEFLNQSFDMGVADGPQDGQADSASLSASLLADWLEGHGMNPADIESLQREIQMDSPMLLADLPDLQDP
# [12] = hESC survival regulators, cell-based (AID 493140; call rule not given here;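 further: cells exposed to compounds for four days before counting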); conditions: human embryonic stem cell survival screen; stronger effect = higher value
# [13] = polyglutamine-triggered caspase-3 activation inhibitors, cell-based (AID 1583); conditions: polyglutamine-induced caspase-3 activation, cell assay; stronger effect = higher value;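 tested at 10 µM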
# [14] = suppressors of polyQ aggregation in yeast, 75Q-TubU reporter (AID 1593); conditions: Yeast 75Q polyglutamine aggregation reporter
# [15] = rescue of polyQ-huntingtin neuronal dysfunction in worms, whole organism, C. elegans mechanosensory neurons, N-terminal huntingtin (AID 1599); conditions: touch response, stronger effect = higher value
# [16] = inhibitors of mitochondrial cytochrome c release, biochemical, purified mitochondria (AID 1603); conditions: stronger effect = lower value;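 further: mouse liver mitochondria challenged with calcium chloride; signal normalized to the plate average as 100%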
# [17] = inhibitors of polyQ protein aggregation (AID 1604); conditions: polyglutamine-induced protein aggregation inhibition assay; stronger effect = higher value; tested at 2.5 µM
# [18] = enhancers of glutamate uptake in motor neurons, MN-1 cell line (AID 1612); conditions: MN-1 motor neuron cells, stronger effect = higher value;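 further: tested at 1 µM final; 0% = mean of DMSO vehicle wells on each plate; positive means more glutamate uptake than control and negative means less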
# [19] = reducers of polyQ inclusions in PC12 cells, cell-based, NGF-treated PC12, GFPQ80 (AID 1614); conditions: PC12 NGF-treated GFP-polyQ80 inclusion reduction;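 further: lower means fewer inclusions and 0 means no inclusions at all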
# [20] = suppressors of polyglutamine aggregation in yeast, 75Q-TubH (AID 1616); conditions: S. cerevisiae 75Q-TubH polyglutamine aggregation suppression; stronger effect = higher value
# [21] = measured here: epithelial PC-3E GFP cell survival
# [22] = measured here: mesenchymal TEM4-18 mCherry cell survival
# [23] = stronger effect = lower value, cell number ratio, induced over uninduced
# [24] = measured here: relative caspase fold change +Dox/-Dox
# [25] = measured here: total cells with miR-34 induction, stronger effect = lower value
# [26] = measured here: total cells without miR-34 induction
# [27] = MELAS cybrid survival, CellTiter-Glo 48 h, stronger effect = higher value
# [28] = Rieske KO mouse fibroblast survival, CellTiter-Glo 72 h
structure (smiles),measurement,setting,value
CN1C2CCC1CC(OC(=O)c1c[nH]c3ccccc13)C2 (centres undefined),period change,[1],0.005 h (inactive)
same,inhibition,[2],0% (inactive)
same,fluorescence ratio (interference),[3],1 (inactive)
same,red/green cell ratio (normalised),[4],1.09 (inactive)
same,normalised cell number,[4]; [21],0.93
same,normalised cell number,[4]; [22],1.02
same,fold change,[5]; [23],0.997 (inactive) and 0.976 (inactive) and 0.922 (inactive)
same,fold change,[5]; [24],1.28 and 0.664 and 2.09
same,cell count,[5]; [25],10100 and 8850 and 6980
same,cell count,[5]; [26],10100 and 9070 and 7570
same,outcome,[6],inactive
same,z-score,[7],-0.34 (inactive) and 0.77 (inactive)
CC1=CC(=O)NS(=O)(=O)O1,red/green cell ratio (normalised),[4],1.16 (inactive)
same,normalised cell number,[4]; [21],0.89
same,normalised cell number,[4]; [22],1.03
same,fold change,[5]; [23],0.852 (inactive) and 0.934 (inactive)
same,fold change,[5]; [24],0.799 and 0.672
same,cell count,[5]; [25],7390 and 8400
same,cell count,[5]; [26],8680 and 8990
same,z-score,[8]; [27],-0.393 (inactive)
same,z-score,[8]; [28],-0.0842
same,remaining NAD,[9],10 nM (inactive)
N=C(N)c1ccc(N=NNc2ccc(C(=N)N)cc2)cc1 (tested in a mixture with another compound),red/green cell ratio (normalised),[4],0.86 (inactive)
same,normalised cell number,[4]; [21],1.06
same,normalised cell number,[4]; [22],0.91
same,fold change,[5]; [23],0.828 (inactive) and 0.804 (inactive)
same,fold change,[5]; [24],1.35 and 1.21
same,cell count,[5]; [25],6360 and 8020
same,cell count,[5]; [26],7680 and 9970
same,z-score,[8]; [27],6.02 (active)
same,z-score,[8]; [28],5.36
same,remaining NAD,[9],10 nM (inactive)
O=[N+]([O-])O[C@@H]1CO[C@H]2[C@@H]1OC[C@@H]2O,parasite load remaining,[10],73.3% (inactive)
same,viability,[10],93.9%
same,red/green cell ratio (normalised),[4],1.19 (inactive)
same,normalised cell number,[4]; [21],1.15
same,normalised cell number,[4]; [22],1.37
same,fold change,[5]; [23],0.933 (inactive)
same,fold change,[5]; [24],3.92
same,cell count,[5]; [25],12300
same,cell count,[5]; [26],13200
same,z-score,[8]; [27],-0.228 (inactive)
same,z-score,[8]; [28],0.0347
same,remaining NAD,[9],12 nM (inactive)
same,luciferase signal,[11],52 AU (inactive)
CC[C@H]1OC(=O)[C@H](C)[C@@H](O[C@H]2C[C@@](C)(OC)[C@@H](O)[C@H](C)O2)[C@H](C)[C@@H](O[C@@H]2O[C@H](C)C[C@H](N(C)C)[C@H]2O)[C@](C)(O)C[C@@H](C)[C@@H]2N[C@@H](COCCOC)O[C@H]([C@H]2C)[C@]1(C)O,parasite load remaining,[10],193% (inactive) and 158% (inactive) and 59.8% (inactive)
same,viability,[10],113% and 86.5% and 194%
same,red/green cell ratio (normalised),[4],0.74 (inactive)
same,normalised cell number,[4]; [21],1.25
same,normalised cell number,[4]; [22],0.93
same,fold change,[5]; [23],0.867 (inactive) and 0.854 (inactive)
same,fold change,[5]; [24],0.963 and 2.6
same,cell count,[5]; [25],8760 and 11500
same,cell count,[5]; [26],10100 and 13500
same,z-score,[8]; [27],-1.14 (inactive)
same,z-score,[8]; [28],-0.393
same,remaining NAD,[9],10 nM (inactive)
same,luciferase signal,[11],44 AU (inactive)
CN1C2CCCC1CC(NC(=O)c1nn(C)c3ccccc13)C2 (centres undefined),fluorescence ratio (interference),[3],1 (inactive)
same,red/green cell ratio (normalised),[4],0.96 (inactive)
same,normalised cell number,[4]; [21],0.99
same,normalised cell number,[4]; [22],0.95
same,fold change,[5]; [23],0.966 (inactive) and 0.87 (inactive)
same,fold change,[5]; [24],1.65 and 2.43
same,cell count,[5]; [25],10200 and 8870
same,cell count,[5]; [26],10600 and 10200
same,outcome,[6],inactive
same,z-score,[7],-0.44 (inactive) and 0.15 (inactive)
CC(=O)OCC(=O)[C@@]1(O)[C@@H](C)CC2C3CCC4=CC(=O)C=C[C@]4(C)[C@@]3(F)[C@@H](O)C[C@@]21C (some centres undefined),red/green cell ratio (normalised),[4],0.93 (inactive)
same,normalised cell number,[4]; [21],1.21
same,normalised cell number,[4]; [22],1.13
same,fold change,[5]; [23],0.963 (inactive)
same,fold change,[5]; [24],0.848
same,cell count,[5]; [25],6280
same,cell count,[5]; [26],6520
CCCC[C@@H](CC)COC(=O)C(C#N)=C(c1ccccc1)c1ccccc1,red/green cell ratio (normalised),[4],0.92 (inactive)
same,normalised cell number,[4]; [21],1.19
same,normalised cell number,[4]; [22],1.09
same,fold change,[5]; [23],0.897 (inactive)
same,fold change,[5]; [24],0.819
same,cell count,[5]; [25],8030
same,cell count,[5]; [26],8950
COc1nc(N)nc2c1ncn2C1O[C@H](CO)[C@@H](O)[C@@H]1O (some centres undefined),red/green cell ratio (normalised),[4],0.99 (inactive)
same,normalised cell number,[4]; [21],0.92
same,normalised cell number,[4]; [22],0.91
same,fold change,[5]; [23],0.89 (inactive)
same,fold change,[5]; [24],0.801
same,cell count,[5]; [25],7770
same,cell count,[5]; [26],8740
NC(=O)C1CCCN1C(=O)C(Cc1cnc[nH]1)NC(=O)C1CCC(=O)N1 (centres undefined),red/green cell ratio (normalised),[4],1.11 (inactive)
same,normalised cell number,[4]; [21],0.94
same,normalised cell number,[4]; [22],1.04
same,fold change,[5]; [23],0.936 (inactive)
same,fold change,[5]; [24],0.922
same,cell count,[5]; [25],8800
same,cell count,[5]; [26],9400
CCC(NC(C)C)C(O)c1ccc(O)c(O)c1 (centres undefined),period change,[1],0.18 h (inactive)
same,survival,[12],6.67 (inactive)
same,parasite load remaining,[10],55.9% (inactive) and 47.9% (inactive)
same,viability,[10],94.3% and 104%
same,inhibition,[2],-1% (inactive)
same,fluorescence ratio (interference),[3],0.9 (inactive)
same,red/green cell ratio (normalised),[4],1.04 (inactive)
same,normalised cell number,[4]; [21],0.9
same,normalised cell number,[4]; [22],0.93
same,fold change,[5]; [23],1.08 (inactive) and 0.894 (inactive) and 0.889 (inactive)
same,fold change,[5]; [24],0.697 and 1.09 and 4.01
same,cell count,[5]; [25],10800 and 8990 and 12000
same,cell count,[5]; [26],9990 and 10100 and 13500
same,outcome,[6],inactive
same,z-score,[8]; [27],-0.772 (inactive)
same,z-score,[8]; [28],-0.513
same,remaining NAD,[9],10 nM (inactive)
same,luciferase signal,[11],212 AU (inactive)
same,z-score,[7],-1.29 (inactive)
CC1CC(OC(=O)C(O)c2ccccc2)CC(C)(C)C1 (centres undefined),red/green cell ratio (normalised),[4],1 (inactive)
same,normalised cell number,[4]; [21],1.03
same,normalised cell number,[4]; [22],1.03
same,fold change,[5]; [23],0.925 (inactive) and 0.927 (inactive)
same,fold change,[5]; [24],0.697 and 0.603
same,cell count,[5]; [25],7310 and 7360
same,cell count,[5]; [26],7900 and 7940
same,z-score,[8]; [27],-0.227 (inactive)
same,z-score,[8]; [28],-0.184
same,remaining NAD,[9],10 nM (inactive)
O=C(O)[C@H]1/C(=C/CO)O[C@@H]2CC(=O)N21,parasite load remaining,[10],50.6% (inactive)
same,viability,[10],103%
same,red/green cell ratio (normalised),[4],1.31 (inactive)
same,normalised cell number,[4]; [21],0.86
same,normalised cell number,[4]; [22],1.13
same,fold change,[5]; [23],0.901 (inactive)
same,fold change,[5]; [24],3.53
same,cell count,[5]; [25],11900
same,cell count,[5]; [26],13200
same,z-score,[8]; [27],-0.304 (inactive)
same,z-score,[8]; [28],-1.19
same,remaining NAD,[9],10 nM (inactive)
same,luciferase signal,[11],76 AU (inactive)
CCCCC[C@H](CC(=O)NO)C(=O)N[C@H](C(=O)N1CCC[C@H]1CO)C(C)C,inhibition,[13],-22.9%
same,score,[14],1.1
same,rescue above control,[15],7.47
same,cytochrome c release ratio,[16],0.78
same,inhibition of aggregation,[17],14.3%
same,glutamate uptake change,[18],9.77%
same,inclusion score,[19],2
same,aggregation suppression score,[20],1.26
same,period change,[1],-0.03 h (inactive)
same,inhibition,[2],0% (inactive)
same,fluorescence ratio (interference),[3],1.1 (inactive)
same,red/green cell ratio (normalised),[4],0.91 (inactive)
same,normalised cell number,[4]; [21],1.02
same,normalised cell number,[4]; [22],0.93
same,fold change,[5]; [23],2.17 (inactive)
same,fold change,[5]; [24],1.05
same,cell count,[5]; [25],6800
same,cell count,[5]; [26],3130
same,outcome,[6],inactive
same,luciferase signal,[11],192 AU (inactive)
same,z-score,[7],2.42 (inactive)
